Only some compounds are listed: those with a hit (about 10% of all), similar ones and a draw of the others.
BAZ2B block = BAZ2B (human) inhibition; AlphaScreen BAZ2B-H3K14Ac peptide displacement; Potency, µM (doses to about 114 µM), inactives show at the top dose activity change, negative = inhibition, usual class: inhibitors; 360,000 tested, 4.4% active; AID 504333; further: on the % scale 0 is the no-effect control and ±100 the full control effect; nearly all actives have a fitted effect of over 60% in size
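In this displacement format the biotinylated H3(5-23) peptide acetylated at Lys14 serves as ligand at 50 nM, with BAZ2B at 50 nM in PBS pH 7.4 containing 0.01% Tween-20. Donor and acceptor beads are 10 ug/mL final.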
GLS inh = glutaminase GLS (human) inhibition. O94925. GLS enzymatic activity, qHTS titration. Potency, µM (highest dose often 45.5 µM), for inactives: at the highest dose activity change, negative = inhibition, usual class: inhibitors. 410,000 tested, 0.21% active. AID 624170; further: on the % scale 0 is the no-effect control and ±100 the full control effect
Target sequence (O94925 whole entry, looked up): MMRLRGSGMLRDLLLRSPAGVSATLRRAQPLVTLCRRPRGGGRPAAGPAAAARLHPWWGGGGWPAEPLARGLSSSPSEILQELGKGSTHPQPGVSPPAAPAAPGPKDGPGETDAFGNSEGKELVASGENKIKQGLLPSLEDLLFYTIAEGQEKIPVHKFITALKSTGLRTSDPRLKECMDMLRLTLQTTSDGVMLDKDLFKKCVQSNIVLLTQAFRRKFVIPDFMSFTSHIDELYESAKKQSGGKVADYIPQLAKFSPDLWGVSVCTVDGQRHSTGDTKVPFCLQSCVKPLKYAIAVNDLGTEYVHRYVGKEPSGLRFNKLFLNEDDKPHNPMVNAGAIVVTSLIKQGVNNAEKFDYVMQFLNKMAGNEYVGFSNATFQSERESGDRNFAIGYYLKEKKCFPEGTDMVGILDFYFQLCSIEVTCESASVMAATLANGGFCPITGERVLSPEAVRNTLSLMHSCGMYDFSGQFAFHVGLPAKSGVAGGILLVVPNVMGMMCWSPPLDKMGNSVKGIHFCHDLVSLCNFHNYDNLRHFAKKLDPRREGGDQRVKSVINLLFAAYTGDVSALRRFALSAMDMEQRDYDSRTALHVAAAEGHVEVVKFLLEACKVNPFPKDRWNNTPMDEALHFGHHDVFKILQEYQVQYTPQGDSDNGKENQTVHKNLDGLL
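Two-point fluorescence kinetic (t0, 30 min RT) for hKGA; glutamate detected via glutamate oxidase–HRP–Amplex Red. Substrate: 1 mM L-glutamine solution; buffer 45 mM KH2PO4, pH 8.2.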
G9a inh = G9a (human) methyltransferase inhibition; G9a H3K9 monomethylation, AlphaScreen, 2 h; Q96KQ7; Potency, µM (titrated, usually from 102 µM), for the others: at the top dose activity, negative = inhibition, usual class: inhibitors; AID 504332; 350,000 tested, 8.8% active; further: on the % scale 0 is the no-effect control and ±100 the full control effect; nearly all actives have a fitted effect of over 75% in size
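AlphaScreen detection with an anti-monomethyl H3K9 antibody quantified product after a 2 h room-temperature reaction containing 500 nM biotinylated H3K9 peptide, 20 µM SAM and 20 nM enzyme, which had been preincubated 15 min with compound.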
JMJD2A Tudor inh = blocks the human JMJD2A Tudor domain; O75164; AlphaScreen JMJD2A-Tudor / H3K4me3 peptide binding; Potency, µM (highest dose often 114 µM), for inactives: top-dose activity change, negative = inhibition, actives largely listed as inhibitors; 390,000 tested, 4.4% active; further: on the % scale 0 is the no-effect control and ±100 the full control effect; nearly all actives have a fitted effect of over 50% in size
HP1b chromo inh = inhibitors of HP1-beta chromodomain binding to methylated histone tails | P83916 | AlphaScreen HP1-beta / biotin-H3K9me3 peptide binding | Potency, µM (titrated, usually from 114 µM), without a hit: at the highest dose activity change, negative = inhibition, most hits filed as inhibitors | 390,000 tested, 0.56% active | AID 540317; further: nearly all actives have a fitted effect of over 70% in size
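AlphaScreen: HP1-beta (50 nM) preformed 30 min with biotin-H3(1-18)K9me3 peptide (50 nM) in PBS pH 7.4, 0.01% Tween-20. Compound added for 30 min at RT, then streptavidin donor/nickel chelate acceptor beads (10 ug/mL) for 30 min.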
Active calls of the source: *; u = inconclusive; x = no result shown; [ ] = remark or other dose. The call rests on the fitted dose curve; in most records, active means well fitted curve in the direction sought with a large enough effect; inconclusive means small, poorly fitted or top-dose-only effect, or another doubt; inactive means no such curve, though single readings can be large; an effect the other way counts as inactive or inconclusive. Potency means the concentration at half of the fitted maximal effect.

SMILES	BAZ2B block	GLS inh	G9a inh	JMJD2A Tudor inh	HP1b chromo inh
C=CCc1ccc(OCCCOc2ccc(C)cc2OC)c(OC)c1	58.9%	1.2%	-0.8%	-6.2%[11.4 µM]	40.6%
O=c1[nH]n2c(=O)c3c([nH]c2c1N=Nc1cccc(Cl)c1)CCC3	35.5µM*	u	u	3.98µM*	u
Cc1cccc(COCC(Cc2ccccc2)N2CCN(C(=O)c3ccc(Cl)c(Cl)c3)CCC2=O)c1 (stereo not given)	-7.9%	-0.2%	-20.5%	-29.6%	21.6%
CCCOc1cccc(C2C(C(=O)c3cccs3)=C(O)C(=O)N2CCN2CCOCC2)c1 (stereo not given)	u	6.0%	79.4µM*	-0.7%	24.0%
Cc1nnc(NC(=O)C2CCN(S(=O)(=O)c3ccc(F)c(Cl)c3)CC2)o1	31.6µM*	-11.4%	-39.8%	3.55µM*	34.3%
Cc1ccc(OCC(=O)N2N=C(c3ccncc3)CC2(O)C(F)(F)F)cc1C (stereo not given)	-11.5%	2.5%	33.1%	-23.6%	51.4%
CCC1CCC(N2CCN(c3ccc([N+](=O)[O-])cc3)CC2)CC1 (stereo not given)	70.8µM*	10.2%	x	u	-0.6%
Nc1c(C(=O)c2ccc(Cl)cc2)sc2nsc(SCCN3CCOCC3)c12	17.4%	36.9%	x	7.2%	62.9%
COc1ccc(NC(=S)Nc2cccnc2)c(OC)c1	-3.3%	32.4%	50.1µM*	-2.0%	16.2%
Cc1ccccc1NC(=S)N/N=C/C(C)c1ccccc1 (stereo not given)	-26.2%	-14.9%	22.4µM*	u	40.4%
CCCCOC(=O)C1C2C=C[C@]3(CN(CCCOC)C(=O)[C@H]13)O2 (stereo not given in full)	x	15.7%	-5.3%[59 µM]	-9.1%	10.3%
CCc1cc2c(=O)c(-c3nc4ccccc4n3C)coc2c(CN2CCCCC2C)c1O (stereo not given)	44.7µM*	5.6%	45.9%	-31.7%	20.6%
O=C(CN1CCCC1)N1c2ccccc2Sc2ccc(Cl)cc21	-31.8%	12.5%	x	-24.4%	7.3%
O=C(c1ccco1)N1CCN(C2CC(=O)N(c3ccc(F)c(Cl)c3)C2=O)CC1 (stereo not given)	2.7%	0.0%	28.2µM*	-3.2%	35.8%
Nc1nc(N2CCCCC2)nc2ccccc12	-4.2%	18.7%	50.1µM*	-5.7%	25.2%
Fc1ccc(-n2c(-c3ccco3)n[nH]c2=S)cc1	-22.5%	6.7%	u	6.31µM*	15.1%
CCOc1ccccc1NC(=O)c1ccc2nc[nH]c2c1	-39.0%	-2.8%	28.1%[59 µM]	-31.4%	8.5%
O=[N+]([O-])c1ccc(Cl)c(/C=N/n2c(C3CCCCC3)n[nH]c2=S)c1	-2.4%	4.6%	u	u	2.8%
Fc1ccc(-n2c(CN3CCCCC3)n[nH]c2=S)cc1	-11.0%	-15.7%	44.7µM*	u	41.2%
CC(=O)NC(c1ccc([N+](=O)[O-])cc1)c1c(O)ccc2ccccc12 (stereo not given)	-37.7%	17.6%	44.7µM*	u	1.7%
O=C(Cn1cnc([N+](=O)[O-])n1)c1ccccc1	3.7%	4.7%	x	-14.0%	7.2%
COc1cc(C2NC(=O)N(C)C3=C2C(=O)N(c2cccc(Cl)c2)C3)ccc1O (stereo not given)	-20.1%	12.9%	-28.8%[59 µM]	-15.3%	20.2%
O=C(N/N=C/c1ccc(OC(F)F)cc1OC(F)F)NC1CCCCC1	-14.2%	5.5%	1.2%	-10.3%	34.8%
N#Cc1c(SCC(N)=O)nc2c(c1-c1ccncc1)CCCC2	-3.9%	5.0%	39.8µM*	u	38.0%
CCC(C)NS(=O)(=O)c1ccc(OCC(=O)N2CCC(C)CC2)cc1 (stereo not given)	-1.8%	4.3%	-0.9%[59 µM]	-1.8%	21.3%
SMILES	BAZ2B block	GLS inh	G9a inh	JMJD2A Tudor inh	HP1b chromo inh
CCCn1c(N2CCN(S(=O)(=O)Cc3ccccc3)CC2)nc2ccccc21	-3.3%	-9.8%	-44.0%[12.7 µM]	-8.6%	33.5%
CCC(=O)c1cc(-c2nc3ccccc3n2C)n(C)c1	1.5%	12.7%	-4.3%[59 µM]	-24.1%	18.9%
CC(=O)/C(N=Nc1cc2c(cc1[N+](=O)[O-])OCCO2)=C(\C)O	-10.4%	-14.9%	-12.5%	17.8µM*	-10.6%
S=c1[nH]nc(Nc2cccc3ccccc23)s1	u	u	0.316µM*	17.8µM*	39.8µM*
COc1ccc(C)cc1NC(=O)C(c1ccccc1)N1CCN(CC(=O)N2CCOCC2)CC1 (stereo not given)	-14.9%	2.1%	44.7µM*	-11.7%	21.3%
O=C(NCSc1ccnc(SCNC(=O)c2ccccc2)n1)c1ccccc1	-9.0%	-2.4%	3.98µM*	-30.1%	29.5%
CCCC(=O)NC(c1cccc([N+](=O)[O-])c1)c1ccc2cccnc2c1O (stereo not given)	x	-5.0%	x	x	x
CCSc1nnc(NC(=O)C(CC)(C(F)(F)F)C(F)(F)F)s1	u	-3.1%	50.1µM*	-30.0%	43.4%
COc1ccc(OC)c(S(=O)(=O)Nc2cccc(-c3ccc(N4CCCCC4)nn3)c2)c1	-1.9%	-3.1%	3.55µM*	u	u
Cc1cc(C)n2ncc(C(=O)Nc3ccc(Cl)c(Cl)c3)c2n1	-10.5%	8.3%	39.8µM*	-24.6%	u
Cc1cc2ccccn2c1C(=O)c1ccccc1Br	-17.9%	-11.9%	u	-13.3%	17.2%
COc1ccc(COC(=O)c2ccc(Br)c(S(=O)(=O)N3CCOCC3)c2)cc1F	32.9%	-13.8%	-49.4%	-14.5%	u
COC(=O)c1ncn(C2OC(COC(C)=O)C(OC(C)=O)C2OC(C)=O)n1 (stereo not given)	6.7%	-1.6%	9.1%[59 µM]	-6.2%	35.0%
CC(C)CCOP(=O)(c1ccc(N(C)C)cc1)C(O)c1ccc(N(C)C)cc1 (stereo not given)	u	14.4%	2.24µM*	7.08µM*	-5.2%
C[C@H]1CC[C@H]2C(=O)N3[C@H](c4cccc(N5CCCC5=O)c4)[C@@H](C)CC[C@H]3C(=O)N2[C@@H]1c1cccc(N2CCCC2=O)c1	-38.4%	x	50.1µM*	x	x
CN(C)S(=O)(=O)c1cccc(NC(=S)NC23CC4CC(CC(C4)C2)C3)c1	-16.5%	1.0%	5.5%	-21.9%	3.4%
Cc1ccc(/C=N/Nc2cccc(C(=O)O)c2)s1	-35.3%	12.2%	u	u	4.7%
Cc1ccc(-c2nnn(CC(=O)N(CC3CCCO3)C(C(=O)NC(C)(C)C)c3ccc(F)cc3)n2)o1 (stereo not given)	-3.6%	-5.4%	21.4%[59 µM]	-21.6%	36.9%
O=C(CN1C(=O)COc2ccc(S(=O)(=O)N3CCCC3)cc21)Nc1cccc(F)c1	-13.5%	-0.7%	11.4%	0.7%	14.0%[57 µM]
CCCOc1cccc(C2C(C(=O)c3cc4ccccc4o3)=C(O)C(=O)N2c2cc(C)on2)c1 (stereo not given)	u	5.7%	-2.3%[0.501 µM]	u	-5.4%[57 µM]
O=C(NC(=S)NCc1ccccc1)c1cccs1	u	18.0%	x	-24.7%	23.2%

Bioassay records as filed in PubChem BioAssay.
